# Giardia kill = Small Molecules that selectively kill Giardia lamblia: qHTS. Giardia lamblia trophozoite viability. activity change, % at 7.66 µM, hits read low. actives 0.15% (n = 340,000). AID 540267, 2011; in the data active means activity change below about -80%; inconclusive means between about -30% and that limit;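 further: parasites exposed to compound for two days anaerobically before the ATP read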
#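 Giardia trophozoites, 100 cells per well, were exposed to compounds for 48 hrs at 37 deg C under anaerobic conditions; viability was then read as ATP content by bioluminescence after 15-30 min at room temperature.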
# TDP1 cell CPT = qHTS for Inhibitors of human tyrosyl-DNA phosphodiesterase 1 (TDP1): qHTS in cells in presence of CPT; chicken DT40 Tdp1-/-;hTDP1 cells + 20 nM CPT, ATP luminescence, 48 h; Potency, µM (top dose mostly 46.2 µM), inactives show at the highest dose activity change, negative = growth inhibition, usual class: inhibitors; actives 12% (n = 420,000); further: potency means the concentration at half of the fitted maximal effect; nearly all actives have a fitted effect of over 55% in size
#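 Chicken DT40 Tdp1-/- cells stably complemented with human TDP1 were seeded at 400 cells/well in medium containing 20 nM camptothecin, exposed to pin-transferred compounds, and grown at 37 °C for at least 48 hr. Viability was read as ATP luminescence.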
# TDP1 block = qHTS Assay for Inhibitors of Tyrosyl-DNA Phosphodiesterase (TDP1); recombinant TDP1, AlphaScreen DNA substrate cleavage; actives 0.28% (n = 350,000); AID 485290, 2010; Potency, µM (series often up to 130 µM), inactives show at the top dose activity change, negative = inhibition, usual class: inhibitors; further: potency means the concentration at half of the fitted maximal effect; nearly all actives have a fitted effect of over 40% in size
# Target sequence (Q9NUW8 whole entry, looked up): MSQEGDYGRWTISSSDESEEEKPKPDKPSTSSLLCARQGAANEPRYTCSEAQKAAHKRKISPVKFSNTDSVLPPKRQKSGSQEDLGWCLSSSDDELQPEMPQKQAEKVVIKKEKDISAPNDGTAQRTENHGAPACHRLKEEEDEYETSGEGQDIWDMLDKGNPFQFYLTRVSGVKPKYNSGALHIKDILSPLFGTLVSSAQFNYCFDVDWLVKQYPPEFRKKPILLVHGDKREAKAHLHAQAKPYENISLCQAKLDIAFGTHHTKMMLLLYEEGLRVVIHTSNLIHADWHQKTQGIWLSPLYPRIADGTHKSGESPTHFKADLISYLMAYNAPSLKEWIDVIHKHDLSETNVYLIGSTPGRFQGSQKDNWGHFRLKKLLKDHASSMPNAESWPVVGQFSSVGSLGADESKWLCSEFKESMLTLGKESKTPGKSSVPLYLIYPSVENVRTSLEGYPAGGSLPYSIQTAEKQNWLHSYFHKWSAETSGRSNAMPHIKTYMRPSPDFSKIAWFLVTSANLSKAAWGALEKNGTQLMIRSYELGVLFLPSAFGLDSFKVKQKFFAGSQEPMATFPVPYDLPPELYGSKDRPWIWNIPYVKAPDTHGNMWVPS
#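 Signal: AlphaScreen proximity between streptavidin donor and anti-FITC acceptor beads on intact substrate. Reaction: Tdp1 1 nM, substrate 15 nM final, 5 min RT after 15 min compound preincubation.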
# TDP1 cell noCPT = qHTS for Inhibitors of human tyrosyl-DNA phosphodiesterase 1 (TDP1): qHTS in cells in absence of CPT; DT40 Tdp1-/- hTDP1 cells, no CPT, ATP luminescence, 48 h; Potency, µM (series often up to 46.2 µM), for inactives: at the highest dose activity change, negative = growth inhibition, most hits filed as inhibitors; actives 15% (n = 420,000); AID 686978, 2013; further: potency means the concentration at half of the fitted maximal effect; nearly all actives have a fitted effect of over 55% in size
#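 Chicken DT40 Tdp1-/- cells stably complemented with human TDP1 were seeded at 400 cells/well with DMSO in place of 20 nM camptothecin. After compound pinning, cells grew at least 48 hr at 37 °C; viability read by CellTiter-Glo luminescence.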
# IL-1B inflam inh = qHTS for Inhibitors of Inflammasome Signaling: IL-1-beta AlphaLISA Primary Screen | actives 4.7% (n = 360,000) | activity change, % at 57.5 µM | THP-1 LPS/ATP IL-1B secretion, AlphaLISA, 16 h; stronger effect = lower value | AID 743279, 2014; in the data active means activity change below about -50%; inconclusive means mostly about -30% to -49%
#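 THP-1 cells pretreated 1 hr with compounds (up to 57.5 uM final), then stimulated with LPS (250 ng/mL final) plus ATP (1.25 mM final); secreted IL-1B measured by AlphaLISA after 16 hr, decreased signal indicating inhibition.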
# ELG1 DNA repair = qHTS screen for small molecules that inhibit ELG1-dependent DNA repair in human embryonic kidney (HEK293T) cells expressing luciferase-tagged ELG1; Potency, µM (titrated, usually from 46.1 µM), for the others: top-dose activity change, negative = inhibition, actives largely listed as inhibitors; actives 2.3% (n = 330,000); HEK293T ELG1-luciferase reporter, luminescence, 16 h; DNA damage induced by 5-fluorouridine; AID 504467, 2011; further: potency means the concentration at half of the fitted maximal effect; nearly all actives have a fitted effect of over 55% in size
#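 Luminescence from the luciferase reporter, measured 30 min after ONE-Glo reagent at room temperature, was the read-out. Beforehand, 2,000 cells per well were exposed for 16 hr at 37 °C to 5-fluorouridine together with compound or vehicle.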
# Numbers without * were called inactive; u = inconclusive; x = not tested or not shown; ! = not confirmed by another sample; [ ] = another dose, or the depositor's remark. An excerpt weighted towards active compounds, which were near 19% of everything screened. Unless noted, the call rests on the fitted dose curve; in most records, active means well fitted curve in the direction sought with a large enough effect; inconclusive means small, poorly fitted or top-dose-only effect, or another doubt; inactive means no such curve, though single readings can be large; an effect the other way counts as inactive or inconclusive. On the % scale 0 is the no-effect control and ±100 the full control effect.
SMILES,Giardia kill,TDP1 cell CPT,TDP1 block,TDP1 cell noCPT,IL-1B inflam inh,ELG1 DNA repair
C[C@@H]1CN([C@H](C)CO)C(=O)c2c(c3ccccc3n2C)-c2ccccc2CO[C@@H]1CN(C)Cc1ccc(O)cc1,x,21µM*,x,15µM*,u,x
CCOC(=O)c1cccc(NC2c3ccccc3C(=O)N2Cc2ccco2)c1 (stereo not given),3,12µM*,8%,6.5µM*,0,u
Cc1cc(=O)n(-c2ccccc2)n1C,7,-11%,1%,-7%,-66*,u
COC(=O)c1ccc(CN2CCN(Cc3ccccc3)CC2)cc1,-7,-13%,-1%,-13%,8,u
COc1ccc(S(=O)(=O)N(CC(=O)NCc2ccccc2OC)c2ccc(C)cc2)cc1,x,u,-1%,u,x,x
COc1ccccc1C(=O)Nc1ccc2nc(SCC(=O)N(C)c3ccccc3)sc2c1,x,18µM*,4%,12µM*,x,x
Cc1ccc(C)c(N2CCN(C(=O)CCS(=O)(=O)c3ccc4c(c3)oc(=O)n4C)CC2)c1,6,16µM*,4%,15µM*!,-21,-4%
CCN(C[C@H]1N[C@@](C)(C(=O)OC)[C@H]2C(=O)N(Cc3ccccc3)C(=O)[C@@H]12)C(=O)Nc1ccc(C)cc1,8,-3%,1%,u,6,-3%
Cc1cccc(N)c1C,x,x,9%,x,x,x
OCC(O)Cc1ccc2c(c1)OCO2 (stereo not given),x,-2%,8%[56.1 µM],-18%,x,x
CCCc1nn(C)c2c1C(c1ccncc1)C(C#N)=C(N)O2 (stereo not given),-2,u,x,29µM*,-3,15%
CCCN(CCC)C(=O)C(CCC(=O)OCCCN1CCN(CCOC(=O)Cc2c(C)n(C(=O)c3ccc(Cl)cc3)c3ccc(OC)cc23)CC1)NC(=O)c1ccccc1 (stereo not given),x,13µM*,x,11µM*,x,x
Cc1ccc(Sc2ccc(C=C3C(=O)N(C)C(=O)N(C)C3=O)o2)cc1,10,18µM*,5%,18µM*,-12,13%
c1nc2nc3c(c(N4CCNCC4)n2n1)CCCC3,-1,2%,x,12%,0,-4%
Cc1cccc(-n2c(/C=C/c3cccc4ccccc34)nc3ccccc3c2=O)c1,x,9.2µM*,3%,6.5µM*,x,x
CCOC(=O)c1cnc(N2CC2)nc1N,-17,0.46µM*,x,0.92µM*,-8,x
Cc1ccc(S(=O)(=O)CC(=O)c2cc(C)c(OC(=O)N(C)C)c(C)c2)cc1,-1,u,0%,u,3,-2%
OC[C@H]1O[C@@H](n2cnc3cc(Cl)c(Cl)cc32)[C@H](O)[C@@H]1O,-21,u,x,15µM*,-70*,8.9µM*
COC(=O)C1=C(c2cccc(C#N)c2)C[C@@H]2CC[C@H]1N2C(=O)N1CCCC1,5,u,0%,18µM*,35,30%
COc1cc(C)c(-c2nc(CN3C[C@@H]4C[C@@H](C3)c3cccc(=O)n3C4)c(C)o2)cc1C,-15,u,x,u,-115*,-5%
C#C[C@]1(O)CC[C@H]2[C@@H]3CCC4=CC(=O)CC[C@]4(C)[C@H]3CC[C@@]21C,16,-23%,6%,-11%,3,11%
c1ccc(Nc2ccc3ccccc3c2)cc1,6,u,10%,u,8,x
CCOCCOC(C)=O,x,6%[92.5 µM],12%,0%[92.5 µM],x,x
CCSc1nc2n(n1)C(c1ccc(Cl)cc1Cl)C(C(=O)Nc1ccccc1C)=C(C)N2 (stereo not given),x,18µM*,0%,13µM*,x,x
COC(=O)C1=C(c2cc3ccccc3o2)C[C@@H]2CC[C@H]1N2C(=O)NCc1ccco1,33,16µM*,x,x,-12,x
SMILES,Giardia kill,TDP1 cell CPT,TDP1 block,TDP1 cell noCPT,IL-1B inflam inh,ELG1 DNA repair
O=P(O)(O)CCCl,x,x,11%,x,x,x
COC(=O)[C@@H]1[C@@H](C(=O)OC)C2(c3ccccc3-c3ccccc32)N(c2ccc(Cl)cc2)N1C#N,-18,2.6µM*,5%,2.6µM*,-99*,u
Cn1nc(C(C)(C)C)cc1C(=O)N1CCCCC1c1cc(C(=O)Nc2ccc(F)c(Cl)c2)no1 (stereo not given),x,21µM*,x,u,-64*,x
O=[N+]([O-])c1ccc(-c2[se]c3ccccc3c2I)cc1,x,x,22%,x,x,x
CS(=O)(=O)N1CCC2(CC1)CN(Cc1ccncc1)C2,x,2%,x,6%,x,x
COc1ccc(CCn2c(O)c(C=NCCN3CCCCC3)c(=O)[nH]c2=O)cc1OC,3,3%,1%,9%,38,6%
CN(C(=O)Cc1ccc(Cl)c(Cl)c1)[C@@H](CN1CCCC1)c1cccc(OCC(=O)O)c1,x,11%,-10%[56.1 µM],-6%,x,x
CC(C)CCOP(=O)(c1ccc(N(C)C)cc1)C(O)c1ccccc1 (stereo not given),3,u,x,u,14,0%
CC(=O)O[C@@]12CO[C@@H]1C[C@@H](O)[C@@]1(C)C(=O)[C@H](O)C3=C(C)[C@@H](OC(=O)[C@H](O)[C@@H](NC(=O)c4ccccc4)c4ccccc4)C[C@@](O)([C@@H](OC(=O)c4ccccc4)C12)C3(C)C (stereo not given in full),-12,0.046µM*,x,0.065µM*,30,u
CC(NC1CCCCC1)C(O)C12CC3CC(CC(C3)C1)C2 (stereo not given),-10,18µM*,5%,16µM*,-55*,-18%
Oc1c(Cl)c(Cl)cc(Cl)c1Cl,x,x,3%,x,x,x
c1ccoc1,x,x,15%,x,x,x
CNC(=O)O/N=C/C(C)(C)SC,x,15%,-5%[56.1 µM],20%,x,x
COC(=O)CSC1=NP(=S)(SCC(=O)OC)N2CCCC2=C1C#N (stereo not given),10,-26%,-2%,u,-94*,2%
CNC(C)Cc1ccccc1OC (stereo not given),x,-4%,6%,-2%,x,x

# Screens (PubChem BioAssay)
